# Screening results (PubChem)
# An excerpt weighted towards active compounds, which were near 19% of everything screened.
# ELG1 repair inh: blocks ELG1-dependent DNA repair in HEK293T cells; Potency, µM (doses to about 46.1 µM), without a hit: at the highest dose activity change, negative = inhibition, usual class: inhibitors; HEK293T ELG1-luciferase reporter, luminescence, 16 h; DNA damage induced by 5-fluorouridine; 330,000 compounds, 2.3% hits; further: potency means the concentration at half of the fitted maximal effect; nearly all actives have a fitted effect of over 55% in size
#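 In this reporter screen, reduction of luminescence relative to DMSO vehicle indicated activity. Compounds and 5-fluorouridine were added together to 2,000 cells per well, incubated for 16 hr at 37 °C, then developed with ONE-Glo.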
# DT40 TDP1 CPT: DT40-hTDP1 cell growth loss with CPT | chicken DT40 Tdp1-/-;hTDP1 cells + 20 nM CPT, ATP luminescence, 48 h | AID 686979 | 420,000 compounds, 12% hits | Potency, µM (top dose mostly 46.2 µM), without a hit: at the highest dose activity change, negative = growth inhibition, hits mostly inhibitors; further: potency means the concentration at half of the fitted maximal effect; nearly all actives have a fitted effect of over 55% in size
#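 Chicken DT40 Tdp1-/- cells complemented with human TDP1, 400 cells/well, exposed to compounds plus 20 nM camptothecin for at least 48 h at 37 C; viability read as ATP content by CellTiter-Glo luminescence.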
# HT1080-NT tox: kills 2HG-producing HT-1080-NT fibrosarcoma cells; 360,000 compounds, 1.6% hits; AID 686970; Potency, µM (series often up to 46.1 µM), for the others: at the top dose activity, negative = less viability, hits mostly cytotoxic; HT-1080-NT fibrosarcoma viability, CellTiter-Glo ATP luminescence, 48 h;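 further: NT is the 2HG producing partner of a matched IDH1 knockdown line; potency means the concentration at half of the fitted maximal effect; 0% = DMSO-treated cells and -100% = media-only wells without cells; nearly all actives have a fitted effect of over 55% in size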
#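 A 48-hour cytotoxicity screen used HT-1080-NT cells plated 2 hours before compound delivery. ATP-based CellTiter-Glo luminescence measured viability, normalized to DMSO and no-cell controls.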
# HT1080 IDH1KD tx: kills HT-1080 cells with IDH1 knockdown; HT-1080 IDH1 knockdown viability, ATP luminescence, 48 h; Potency, µM (titrated, usually from 46.1 µM), for inactives: at the top dose activity, negative = toxicity, usual class: cytotoxic; 360,000 compounds, 2% hits;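 further: potency means the concentration at half of the fitted maximal effect; 0% = DMSO wells and -100% = cell-free medium wells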
#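 Knockdown cells (IDH1KD HT-1080) received compounds 2 h after plating at 750 cells/well and were kept 48 h at 37 °C in 5% FBS RPMI. A CellTiter-Glo luminescence read gave % activity for curve fitting.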
# IL1B secr inh: blocks inflammasome-driven IL-1 beta release; THP-1 LPS/ATP IL-1B secretion, AlphaLISA, 16 h; stronger effect = lower value; activity change, % at 57.5 µM; 360,000 compounds, 4.7% hits; in the data active means activity change below about -50%; inconclusive means mostly about -30% to -49%
#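 Secreted IL-1B measured by AlphaLISA bead assay after 16 h compound exposure of THP-1 cells; compounds (final up to 57.5 uM) added 1 h before LPS (250 ng/mL) and ATP (1.25 mM) stimulation; lower signal means less secretion.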
# DT40 TDP1 no CPT: qHTS for Inhibitors of human tyrosyl-DNA phosphodiesterase 1 (TDP1): qHTS in cells in absence of CPT. DT40 Tdp1-/- hTDP1 cells, no CPT, ATP luminescence, 48 h. Potency, µM (doses to about 46.2 µM), without a hit: at the top dose activity change, negative = growth inhibition, most hits filed as inhibitors. 420,000 compounds, 15% hits; further: potency means the concentration at half of the fitted maximal effect; nearly all actives have a fitted effect of over 55% in size
#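 Cells were dispensed at 400 per well, compounds added by pin tool, plates incubated ≥48 hr at 37 °C, then CellTiter-Glo added for 30 min at room temperature before luminescence reading. Line: DT40 Tdp1-/- complemented with hTDP1; camptothecin omitted.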
# * = called active by the depositor; i = inactive; u = inconclusive; x = no result given; ! = not active in a repeat; [ ] = another dose, or the depositor's remark. Unless noted, the call rests on the fitted dose curve; in most records, active means well fitted curve in the direction sought with a large enough effect; inconclusive means small, poorly fitted or top-dose-only effect, or another doubt; inactive means no such curve, though single readings can be large; an effect the other way counts as inactive or inconclusive. Unless noted, on the % scale 0 is the no-effect control and ±100 the full control effect.
SMILES,ELG1 repair inh,DT40 TDP1 CPT,HT1080-NT tox,HT1080 IDH1KD tx,IL1B secr inh,DT40 TDP1 no CPT
S=c1[nH]cnc2sc(Nc3ccccc3)nc12,u,15µM*,-8%,-10%,-6,15µM*
CCN(CC)c1ccc(/C=N/Nc2nc3ccccc3[nH]2)cc1,u,3.3µM*,u,u,-85*,4.6µM*
O=C(Nc1cccc(-c2cccc(F)c2)c1)C1CCN(Cc2ccc(CO)o2)CC1,-1%,u,u,u,-13,u
CCOC(=O)c1[nH]c2ccccc2c1NC(=O)c1cc(Cl)ccc1Cl,x,u,x,x,x,-25%
CNC(=S)N/N=C/c1ccc(OCC(=O)Nc2c(C)cc(C)cc2C)c(OC)c1,3%,21µM*,-21%,-15%,42,u
Cc1ccc2nc(/C=C/c3ccc(N(C)C)cc3)ccc2c1,x,13µM*,x,x,x,13µM*
O=C(O)c1cccc(/C=C2/C[C@@H]3[C@@H](/C=C/[C@@H](O)C4CCCCC4)[C@H](O)C[C@@H]3O2)c1,x,-3%,x,x,x,-9%
COc1ccc2c(c1)c1nnc(SCC(=O)Nc3ccccc3F)nc1n2C,1%,-23%,9%,-1%,12,u
Cc1cccc(C)c1OCC(=O)NCC1(N(C)C)CCCCC1,x,-5%,x,x,x,-20%
CCCCSCc1nc2nc(Cl)c(Cl)nc2[nH]1,x,16µM*,u,u,-1,18µM*
CC(=O)Nc1cccc(-c2cc(NC=O)c3ncc(-c4ccc(C(C)=O)cc4)n3c2)c1,x,u,23µM*,-6%,-19,16µM*
O=C(NCCCc1ccccc1)c1cccc(NC(=O)C2CCCCC2)c1,x,-14%,-2%,-3%,-19,u
CSCCC(N=C1NS(=O)(=O)c2ccccc21)C(=O)NCCc1ccccc1 (centres undefined),u,4%,5%,2%,-4,2%
CCOC(=O)[C@H]1[C@H]2COc3ccc(OC)cc3[C@@H]2N2C(=O)CN(Cc3ccc(F)cc3)C(=O)[C@@]12C,2%,u,-1%,-1%,12,u
O=C(Cn1cc(C(F)(F)F)ccc1=O)NC1CCCC1,15%,15%,10%,0%,3,-5%
O=C(NCc1ccccc1Cl)c1ccc(CSc2nc3ccncc3[nH]2)cc1,u,-9%,-4%,-17%,-76*,u
CC(C)CC1Nc2ncnc(N3CCN(c4ccccn4)CC3)c2N(Cc2ccc(Cl)cc2)C1=O (centres undefined),-12%,u,u,u,-70*!,23µM*
CC(=O)Nc1ccc(S(=O)(=O)N2CCCc3ccccc32)cc1,u,6.5µM*,8.9µM*,7.1µM*,54,9.2µM*
CCN1C(=O)C(O)(C2COC(C)(C)CC2=O)c2cc(Br)ccc21 (centres undefined),u,1.3µM*,16µM*,u,-9,1.2µM*
O=C1C(Cc2ccccc2)Nc2ncnc(N3CCCCC3)c2N1Cc1ccc(Cl)cc1 (centres undefined),2%,u,-14%,-13%,-19,16µM*
C=C1C(=O)O[C@H]2C[C@]3(C)C([C@@H](OC(=O)/C(C)=C/C)[C@H]12)[C@](C)(O)CC[C@H]3O (some centres undefined),15%,15µM*,u,u,-58*,8.2µM*
CS(=O)(=O)N1CCC(c2noc(-c3ccc(C(F)(F)F)cc3)n2)CC1,-20%,9.2µM*,-16%,-2%,-8,10µM*
COc1cc(C(=O)Nc2cccc(S(=O)(=O)NCc3ccco3)c2)cc(OC)c1OC,u,u,-5%,-10%,u,u
O=c1[nH]c(/C=C/c2ccc(Br)cc2)nc2ccccc12,u,-10%,-2%,15%,-8,-12%
CCOc1ccc(/C=C/c2nc(C#N)c(N3CCN(c4ccccc4)CC3)o2)cc1,x,u,x,x,x,-14%
SMILES,ELG1 repair inh,DT40 TDP1 CPT,HT1080-NT tox,HT1080 IDH1KD tx,IL1B secr inh,DT40 TDP1 no CPT
O=C(OCC(=O)N1CCc2ccccc21)c1c2c(nc3ccccc13)CCCC2,u,16µM*,-15%,u,-20,23µM*
C[C@H](CO)N1C[C@H](C)[C@@H](CN(C)S(=O)(=O)c2ccc(Oc3ccccc3)nc2)OCc2cn(nn2)CCCC1=O,x,12%,1%,-1%,24,-7%
COC(=O)CNC(c1ccccc1)c1cc(Br)ccc1NC(=O)c1cc(OC)c(OC)c(OC)c1 (centres undefined),x,16µM*,x,x,x,7.3µM*
CC(C(=O)N1c2ccccc2Sc2ccccc21)n1nnc(-c2cccs2)n1 (centres undefined),-15%,-9%,0%,0%,8,-1%
C#CCOCCOCCOCCNc1nc(N2CCN(C(=O)[C@H](CCC(=O)O)n3cc([C@@H](N)[C@H](C)CC)nn3)CC2)nc(N2CCN(C(=O)[C@H](CCCCN)n3cc([C@@H](N)CC(N)=O)nn3)CC2)n1,8%,-1%,4%,9%,21,5%
Cc1ccnc(NC(=O)CCC(=O)N(CC(=O)NCc2ccc(F)cc2)Cc2ccccc2)c1,8%,-22%,3%,1%,43,u
CCOC(=O)N1CCN(c2c(NCc3ccccc3Cl)c(=O)c2=O)CC1,u,18µM*,u,-29%,3,29µM*
CC(C)c1ccc(NC2CCCN(C(=O)c3cccnc3)C2)cc1 (centres undefined),-5%,u,20%,-7%,19,u
Cc1nn(C(=O)c2ccc(Cl)cc2)c(C)c1S(=O)(=O)N1CCOCC1,x,-16%,x,x,x,-7%
COc1ccc(C2=NN(C(=O)c3cccs3)C(O)(C(F)(F)F)C2)cc1 (centres undefined),u,u,-18%,-25%,-52*,16µM*
COc1ccc(CCNc2oc(COc3ccccc3F)nc2C#N)cc1OC,23µM*,u,-8%,u,0,26µM*
CN(CCOc1ccccc1)CC(O)COc1ccccc1 (centres undefined),12%,u,-6%,-9%,-10,u
COc1ccc(Cl)cc1C(=O)NCCCSc1ccccc1,-17%,-11%,6%,3%,-54*,u
O=C(NC1CCCCC1)C(c1ccc(F)cc1)N(Cc1ccccc1)C(=O)CN1C(=O)c2ccccc2S1(=O)=O (centres undefined),13%,21µM*,12%,0%,21,21µM*
COc1ccc(NC(=O)N(C)C[C@H]2Oc3c(NC(=O)Nc4ccc(C(F)(F)F)cc4)cccc3C(=O)N([C@H](C)CO)C[C@@H]2C)cc1,u,16µM*,u,u,u,13µM*
CC1CCCN(C(=O)CSc2nc3ccccc3o2)C1 (centres undefined),u,-10%,-1%,-2%,-15,-7%
CCOC(=O)C1CCCN(c2cc(C)nc3cc(-c4ccc(Cl)cc4)nn23)C1 (centres undefined),26µM*,u,u,-18%,9,23µM*
COc1ccc(-c2n(Cc3ccccc3)c3ccccc3[n+]2Cc2ccccc2)cc1,u,0.46µM*,4.6µM*,5.8µM*,-87*,0.26µM*
